15-hLO-2 inh: 15-hLO-2 (ALOX15B) enzyme inhibition; purified 15hLO-2, xylenol orange hydroperoxide absorbance; Potency, µM (series often up to 57.1 µM), actives largely listed as inhibitors; hit rate 0.56% among 110,000; AID 881; also: nearly all actives have a fitted effect of over 60% in size
Target sequence (O15296 whole entry, looked up): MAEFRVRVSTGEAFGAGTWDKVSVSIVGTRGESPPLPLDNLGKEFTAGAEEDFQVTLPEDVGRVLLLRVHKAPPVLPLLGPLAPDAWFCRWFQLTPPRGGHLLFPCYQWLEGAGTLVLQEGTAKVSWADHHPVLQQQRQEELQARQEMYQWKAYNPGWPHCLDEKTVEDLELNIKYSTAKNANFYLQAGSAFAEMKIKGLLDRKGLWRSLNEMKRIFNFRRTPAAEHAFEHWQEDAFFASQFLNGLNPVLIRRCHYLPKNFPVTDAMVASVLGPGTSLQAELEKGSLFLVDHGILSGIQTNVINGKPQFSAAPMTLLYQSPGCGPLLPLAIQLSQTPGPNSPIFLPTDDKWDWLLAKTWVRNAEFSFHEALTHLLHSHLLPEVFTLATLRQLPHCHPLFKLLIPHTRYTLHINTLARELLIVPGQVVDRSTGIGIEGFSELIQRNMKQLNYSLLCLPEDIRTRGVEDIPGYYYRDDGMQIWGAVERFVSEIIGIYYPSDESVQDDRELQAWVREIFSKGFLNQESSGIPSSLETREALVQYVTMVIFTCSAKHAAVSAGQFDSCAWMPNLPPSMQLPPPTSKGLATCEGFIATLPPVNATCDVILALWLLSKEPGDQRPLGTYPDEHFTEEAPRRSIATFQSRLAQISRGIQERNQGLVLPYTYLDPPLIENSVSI
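Purified human 15hLO-2 (50 nM final) preincubated with compounds 15 min at room temperature in 25 mM Hepes pH 7.5, 0.01% Triton X-100, then 45 uM arachidonic acid added for 90 min; hydroperoxide detected via ferrous/xylenol orange, 573/405 nm absorbance ratio.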
ALOX15 inhib: inhibitors of human 15-lipoxygenase (ALOX15). P16050. purified 15hLO-1, xylenol orange hydroperoxide absorbance. Potency, µM (titrated, usually from 57.1 µM), hits mostly inhibitors. hit rate 1.4% among 74,000; also: nearly all actives have a fitted effect of over 55% in size
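Hydroperoxide formed from arachidonic acid (50 uM) by purified human 15hLO-1 (40 nM) oxidizes ferrous iron, and the ferric-xylenol orange complex is read at 573 versus 405 nm. Compounds were preincubated 15 min; reaction ran 6 min at room temperature.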
Each line names hits and unclear results; the compound was inactive in the other large screens. Shown is part of a subset that was picked to be rich in hits. Calls follow the shape of the dose curve; as a rule, active = well fitted inhibition curve with a large enough effect; inconclusive = small, poorly fitted or top-dose-only effect; inactive = no such curve, though single readings can be large or run the other way.

CC1CCC(C(C)C)C(O)C1 (configuration not stated)	none (no result: ALOX15 inhib)
COc1ccc(-c2coc3cc(O)ccc3c2=O)c(O)c1O	ALOX15 inhib 13µM
CCN(CC)c1nc(N(CC)CC)[nH]c(=O)n1	ALOX15 inhib 13µM (no result: 15-hLO-2 inh)
COc1cc(C)ccc1OCCOc1cc(C)ccc1Cl	15-hLO-2 inh 16µM (no result: ALOX15 inhib)
CN1[C@@H]2CC[C@H]1CC(OC(=O)[C@@H](CO)c1ccccc1)C2 (some centres not stated)	none
Cc1cccc(-c2onc3ccc(C4(C)OCCO4)cc23)c1	none (no result: ALOX15 inhib)
O=C(O)CCCC[C@H]1CCSS1	none
CC#N	none
CCc1cc(C=NC2CCCCC2)c(O)s1	ALOX15 inhib 12.6µM
CCOC(=O)[C@H](CCc1ccccc1)N[C@@H](C)C(=O)N1[C@H](C(=O)O)C[C@H]2CCC[C@@H]21	none
Nc1ccc(N=Nc2c(S(=O)(=O)O)cc3ccccc3c2S(=O)(=O)O)cc1	none
O=c1c(-c2cccc(F)c2)nc2cncnc2n1Cc1ccccc1	none
O=C(Nc1nnc(COc2ccc(Cl)cc2)s1)C1CCCO1 (configuration not stated)	ALOX15 inhib 7.9µM
COc1cc(C)ccc1OCCOc1c(Cl)cc(Cl)cc1Cl	none (no result: ALOX15 inhib)
O=C(Nc1cc(C(F)(F)F)ccc1N1CCCCC1)c1cccc([N+](=O)[O-])c1	none (no result: ALOX15 inhib)
O=C(NC(=S)Nc1ccccc1N1CCCC1)c1ccc(-c2cccc([N+](=O)[O-])c2)o1	15-hLO-2 inh 7.9µM (no result: ALOX15 inhib)
COc1ccc(CNc2ncnc3ccc(-c4ccccc4CN(C)C)cc23)c(OC)c1	none
CSc1oc(-c2ccco2)nc1S(=O)(=O)c1ccc(Br)cc1	none
COc1cc2c(cc1OC)C(C(C(=O)N(CCc1ccc(OC)c(OC)c1OC)CCc1ccc(OC)c(OC)c1OC)c1ccccc1)=NCC2 (configuration not stated)	none (no result: ALOX15 inhib)
COc1ccccc1CNc1ncncc1-c1ccccc1OC	none
CS(=O)(=O)N1CCC2(CC1)CN(C(=O)Nc1cccc(F)c1)C2	none
Cc1nnc(SCC2=C(C(=O)O)N3C(=O)[C@@H](NC(=O)Cn4cnnn4)[C@@H]3SC2)s1	none
O=C(O)/C=C/c1ccc(O)c(O)c1	none
CC(=O)OCC1OC(C#Cc2ccc(C(C)(C)C)cc2)C=CC1OC(C)=O (configuration not stated)	none (no result: 15-hLO-2 inh)
N#CCCn1c(=O)c(-c2ccc(F)cc2)nc2cnc(Oc3cccc(Cl)c3)nc21	none
O=C(Nc1nnc(COc2ccc(Cl)cc2)s1)c1cccs1	ALOX15 inhib 16µM
Cc1ccc(S(=O)(=O)N(CC(=O)O)c2ccc(Cl)cc2)cc1	none (no result: 15-hLO-2 inh)
COc1ccc(O[C@H]2C=C[C@@H](c3ccccc3)O[C@H]2COC(=O)CC/C(C)=N\O[C@@H](C)CN2CCCc3nc(C)c(C)cc32)cc1	none (no result: 15-hLO-2 inh)
COc1ccccc1-c1ccc2ncnc(N(C)Cc3ccco3)c2c1	none
COc1ccccc1CNc1ncnc2ccc(-c3ccoc3)cc12	none
CC1=C(C(=O)OCc2ccccc2)C(c2ccc(C3CCCCC3)cc2)NC(=O)N1CCCCCC(=O)O (configuration not stated)	15-hLO-2 inh 25.1µM
COc1ccc(NC(=O)N2CCC3(CC2)CCN(C(=O)c2cccn2C)CC3)cc1	none
Nc1ncnc2c1ncn2[C@@H]1O[C@@H](C(=O)NC2CC2)[C@H](O)[C@@H]1O	none
Cc1ccc(Cn2c(=S)[nH]c3ccc(N4CCOCC4)cc3c2=O)o1	ALOX15 inhib 15.8µM
NCCC(O)(P(=O)(O)O)P(=O)(O)O	none (no result: ALOX15 inhib)
COc1ccc(NC(=O)c2cc(-c3ccc(C)o3)nc3ccccc23)cc1OC	15-hLO-2 inh inconclusive, ALOX15 inhib 31.6µM
O=C(NCCCCCCNC(=O)ON=C1CCCCC1)ON=C1CCCCC1	none (no result: ALOX15 inhib)
CC(=O)O[C@@H]1C[C@]2(C)[C@H](C[C@@H](O)[C@H]3[C@@]4(C)CC[C@@H](O)[C@@H](C)[C@@H]4CC[C@@]32C)/C1=C(\CCC=C(C)C)C(=O)O	none
CCOC(=O)CSC1=C(C#N)C(c2ccccc2F)C(C(C)=O)=C(C)N1 (configuration not stated)	none
CC(=O)Nc1ccc(NC(C)=O)s1	ALOX15 inhib 20µM
O=c1c(O)c(-c2ccc(O)cc2)oc2cc(O)ccc12	none
C1CCOC1	none
O=C(Nc1ccc(N2CCOCC2)cc1)Nc1ccc2nc(-c3ccco3)c(-c3ccco3)nc2c1	ALOX15 inhib 4µM (no result: 15-hLO-2 inh)
O=C(c1ccc2ccccc2c1)N1CCN(c2ccc([N+](=O)[O-])c(N3CCOCC3)c2)CC1	none (no result: ALOX15 inhib)
COC(=O)c1ccc(O)c(Sc2cc(C(=O)OC)ccc2O)c1	15-hLO-2 inh inconclusive, ALOX15 inhib 15.8µM
CC1CC2C3CCC4=CC(=O)C=C[C@@]4(C)[C@]3(F)C(O)C[C@]2(C)[C@]1(O)C(=O)COP(=O)(O)O (some centres not stated)	none
CC(C)OC(=O)c1cn(-c2ccccc2)nc1-c1ccco1	15-hLO-2 inh inconclusive, ALOX15 inhib 20µM
O=C(O)COCCN1CCN([C@@H](c2ccccc2)c2ccc(Cl)cc2)CC1	none
N#C/C(=C\c1cccs1)Sc1nc2ccccc2s1	ALOX15 inhib inconclusive
Cc1ccccc1OCC1CO1 (configuration not stated)	none
CN1CCN(c2ncnc3ccc(-c4cccc(C#N)c4)cc23)CC1	none
O=C(c1cnccn1)N1CCc2ccccc21	ALOX15 inhib 16µM
CC(=O)Nc1ccc(-c2ccccc2)s1	none
O=c1c(O)c(-c2ccc(O)c(O)c2)oc2ccccc12	15-hLO-2 inh 13µM, ALOX15 inhib 2µM
O=S(=O)(c1ccc2nc(-c3ccco3)c(-c3ccco3)nc2c1)N1CCOCC1	15-hLO-2 inh inconclusive, ALOX15 inhib 2.5µM
COc1ccc(C2Nc3ccccc3C(=O)N2Cc2ccco2)cc1COc1ccccc1F (configuration not stated)	none (no result: ALOX15 inhib)
c1ccc(-c2onc3cc4c(cc23)OCCO4)cc1	ALOX15 inhib 12.6µM
COC(c1ccccc1Br)C(C)/C=C/CCO (configuration not stated)	ALOX15 inhib 1.6µM (no result: 15-hLO-2 inh)
CC(C)C(=O)Nc1ccc(-c2csc(-c3ccccc3)n2)cc1	none (no result: ALOX15 inhib)
Cn1c(NC(=O)c2ccccc2Br)cc(=O)n(C)c1=O	ALOX15 inhib 25.1µM
CC(=O)Nc1sc(NC(=O)c2ccc(Cl)cc2)nc1-c1cccs1	none (no result: ALOX15 inhib)
CCOC(=O)C1=C(C)NC(C)=C(C(=O)OCC)C1c1cn(-c2ccccc2)nc1-c1ccco1	none (no result: ALOX15 inhib)
CC(=O)O[C@H]1CC[C@]2(C)C(=CC[C@H]3[C@H]4C[C@H]5O[C@]6(CC[C@H](C)CN6)[C@H](C)[C@@H]5[C@]4(C)CC[C@@H]32)C1	none
CC(=O)C1=C(C)NC(SCC(=O)c2ccc(F)cc2)=C(C#N)C1c1ccco1 (configuration not stated)	ALOX15 inhib 20µM
CC(=O)c1ccc(N2CCN(C(=O)c3cc(-c4ccc5c(c4)OCO5)nc4ccccc34)CC2)cc1	none
COc1ccccc1NC(=O)C1=C(C)NC(SCC(=O)c2ccc(C)cc2)=C(C#N)C1c1ccco1 (configuration not stated)	none (no result: ALOX15 inhib)
CN1CCc2cc(O)c(O)cc2[C@H](c2ccccc2)C1	15-hLO-2 inh inconclusive
Nc1nc(-c2cccs2)c(NC(=O)c2ccccc2)s1	15-hLO-2 inh inconclusive, ALOX15 inhib 20µM
Cn1c(C(=O)Nc2ccccc2)cc2sccc21	none (no result: ALOX15 inhib)
COc1ccc(-n2c(=O)c(-c3ccc(F)cc3)nc3cnc(N4CCOCC4)nc32)cc1	none
CCc1ccc(C(=O)CSC2=C(C#N)C(c3ccco3)C(C(C)=O)=C(C)N2)cc1 (configuration not stated)	ALOX15 inhib 10µM
COc1ccc(NC(=O)c2cc(-c3cccnc3)nc3ccc(C)cc23)cc1OC	none (no result: ALOX15 inhib)
COc1ccccc1-c1cc(C(=O)N2CCc3ccccc3C2)no1	none (no result: 15-hLO-2 inh)
O=C(Nc1nnc(COc2ccc(F)cc2)s1)c1cccs1	none

Screening data from PubChem BioAssay.
